# Test results from PubChem BioAssay (Tox21).
# Records with an inconclusive call do not appear. Where a call stands in place of a potency, no number is given. Active and inactive are the calls of the source. Calls come from the whole dose curve; as a rule, active = well fitted cell-killing curve with a large enough effect in the repeat runs; inconclusive = weak or mixed curves; inactive = flat fitted curve, though single readings scatter.
# Assay: qHTS assay to identify small molecule antagonists of the estrogen receptor beta (ER-beta) signaling pathway - cell viability counter screen (AID 1259382); note: nearly all actives have a fitted effect of over 55% in size
# Conditions: ER-beta-UAS-bla HEK293T viability, CellTiter-Glo luminescence, 16 h; series mostly up to 92.4 µM
# From the text: U.S. Tox21 Program National Center for Advancing Translational Sciences [NCATS] NIH Chemical Genomics Center [NCGC] U.S. Environmental Protection Agency [EPA] National Institutes of Environmental Health Sciences [NIEHS] National Toxicology Program [NTP] U.S. Food and Drug Administration [FDA] Tox21 Assay Overview: Estrogen receptor (ER), a nuclear hormone receptor, plays an important role in development, metabolic homeostasis and reproduction. Two subtypes of ER, ER-alpha and ER-beta, have similar expression patterns with some uniqueness in both types. Endocrine disrupting chemicals (EDCs) and their interactions with steroid hormone receptors like ER causes disruption of normal endocrine function. To identify the compounds that inhibit ER signaling, an ER-beta-UAS-bla GripTite cell line (Life Technologies, Madison, WI, USA) containing a beta-lactamase reporter gene under the control of an UAS response element was used to screen Tox21 10K compound library. The cytotoxicity of the Tox21 compound library against the ER-beta-bla cell line was tested in parallel by measuring the cell viability using CellTiter-Glo assay in the same wells.
# Tox21 Assay Protocol Summary: ER-beta-UAS-bla HEK293T cells were dispensed at 2,000 cells/4 uL of assay medium containing 2% charcoal stripped FBS per well into black wall/clear-bottom 1536-well plates using a Multidrop Combi (ThermoFisher Scientific, Waltham, MA) dispenser. After the assay plates were incubated at a 37C and 5% CO2 for 6 hr, 23 nL of compounds dissolved in DMSO, positive controls or DMSO only was transferred to the assay plate by a Pintool station (Kalypsys, San Diego, CA), followed by addition of 1 uL (1nM as final concentration) of 17-beta-estradiol (E2) in assay medium using a Flying Reagent Dispenser (FRD, Aurora Discovery, San Diego, CA). The plates were incubated at 37C and 5% CO2 for 16 hr. Then 1 uL of LiveBLAzer B/G FRET substrate was added using a Flying Reagent Dispenser, the plates were incubated at room temperature for 2 hours, and fluorescence intensity was measured by an Envision plate reader (PerkinElmer, Shelton, CT). For cell viability readout that measures cytotoxicity, 4 uL/well of CellTiter-Glo reagent was added into the assay plates using a FRD. After 30 min incubation at room temperature, the luminescence intensity in the plates was measured using a ViewLux (PerkinElmer) plate reader.
# Potency is the fitted concentration of half-maximal effect.
row,Structure (SMILES),Potency
1,CCCCCCCCCCC(=O)O,inactive
2,C=CC(=O)[O-].C=CC(=O)[O-].[Zn+2],inactive
3,CN(C)CCC=C1c2ccccc2C=Cc2ccccc21,29.8 µM (active)
4,C/C=C/C=C/C=O,inactive
5,C[C@H]1C[C@H](O)c2ccsc2S1(=O)=O,inactive
6,COC(=O)C1=C(C)NC(C)=C(C(=O)O[C@@H]2CCCN(Cc3ccccc3)C2)[C@@H]1c1cccc([N+](=O)[O-])c1,inactive
7,Cc1cc2c(OCC(CNC(C)(C)C)OC(=O)c3ccccc3)cccc2[nH]1 (stereo not given),inactive
8,FC(F)(F)c1ccccc1Cl,inactive
9,NC(=O)c1ccncc1,inactive
10,O=C1c2ccccc2C(=O)C1c1ccc(Br)cc1,inactive
11,C=COCC(C)C,inactive
12,C[C@]1(Cn2ccnn2)[C@H](C(=O)O)N2C(=O)C[C@H]2S1(=O)=O,inactive
13,CC(C)C=O,inactive
14,Brc1cc2ccccc2c2ccccc12,inactive
15,O=C(O)C[C@H](NC(=O)OCc1ccccc1)C(=O)O,inactive
16,O=C=Nc1cccc(C(F)(F)F)c1,inactive
17,CO/N=C(/C(=O)N[C@@H]1C(=O)N2C(C(=O)O)=C(COC(N)=O)CS[C@H]12)c1ccco1,inactive
18,CCOC(=O)C1=C(C)NC(C)=C(C(=O)OC)C1c1cccc(Cl)c1Cl (stereo not given),inactive
19,CC(C)=CCC/C(C)=C/CC/C(C)=C/C(=O)OCC(=O)[C@@]1(O)CC[C@H]2[C@@H]3CCC4=CC(=O)C=C[C@]4(C)[C@H]3[C@@H](O)C[C@@]21C,inactive
20,CC(=O)c1ccc([N+](=O)[O-])cc1,inactive

row,Structure (SMILES),Potency
1,C(=C\c1ccccc1)/c1ccccc1,inactive
2,CN1C(=O)OC(C)(C)C1=O,inactive
3,CC(C)(C)C(=O)C(=O)O,inactive
4,CCC1(CO)COCOC1,inactive
5,CS(=O)(=O)c1ccc(-c2cn3ccccc3n2)cc1,inactive
6,CC[N+](CC)(CCNC(=O)C(=O)NCC[N+](CC)(CC)Cc1ccccc1Cl)Cc1ccccc1Cl,inactive
7,CC1(C)[C@@H](OC(=O)CCC(=O)O)CC[C@]2(C)[C@H]3C(=O)C=C4[C@@H]5C[C@@](C)(C(=O)O)CC[C@]5(C)CC[C@@]4(C)[C@]3(C)CC[C@@H]12,inactive
8,CC(=O)N/N=C/c1ccc([N+](=O)[O-])o1,inactive
9,C=C1c2cccc(O)c2C(O)=C2C(=O)[C@]3(O)C(O)=C(C(N)=O)C(=O)[C@@H](N(C)C)[C@@H]3[C@@H](O)[C@H]12,inactive
10,COc1cc(C(=O)NC2CCN(C)CC2)ccc1Nc1ncc2c(n1)N(C1CCCC1)CC(F)(F)C(=O)N2C,15.8 µM (active)
11,Cc1ccc(OC(=O)c2ccccc2O)cc1,inactive
12,CC(O)c1ccccc1 (stereo not given),inactive
13,C[C@@H](O)[C@H]1C(=O)N2C(C(=O)O)=C([C@H]3CCCO3)S[C@H]12,inactive
14,CC(=O)c1cc2ccccc2s1,inactive
15,O=C1Cc2ccccc2N1c1c(Cl)cccc1Cl,inactive
16,CCN(CC)CCNC(=O)COc1ccc(OC)cc1,inactive
17,O=C(O)CCc1nc(-c2ccccc2)c(-c2ccccc2)o1,inactive
18,CC(CN(C)C)C(C)(O)Cc1ccc(Cl)cc1 (stereo not given),inactive
19,Oc1cccc(O)c1O,inactive
20,CC1CC(OC(=O)C(O)c2ccccc2)CC(C)(C)N1C (stereo not given),inactive
